Whole data set: some 110,000 compounds, median “z-score” near -0.1, cut for the highest 2% near 2. Many of the other results were omitted from the sample, so the highest values are more common in it than they were. Active and inactive are the calls of the source.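 Rule for the calls: active = z-score in the third read window above 3 or below -3; inactive = the rest.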

For this assay, the target named is Metabotropic glutamate receptor 8 (Rattus norvegicus) (UniProt P70579). Put plainly: mGluR8 Gi/Go-coupled signaling modulation – cell-based, rat, thallium flux, HTS, primary screen (AID 488969). The settings on record: HEK293 rat mGluR8, GIRK (G protein-gated inwardly rectifying potassium channel) thallium flux, FluoZin2; at 10 µM; stronger effect = higher value; submaximal glutamate (EC20) added with thallium.
Chain of Metabotropic glutamate receptor 8 (Rattus norvegicus) (P70579 whole entry, looked up): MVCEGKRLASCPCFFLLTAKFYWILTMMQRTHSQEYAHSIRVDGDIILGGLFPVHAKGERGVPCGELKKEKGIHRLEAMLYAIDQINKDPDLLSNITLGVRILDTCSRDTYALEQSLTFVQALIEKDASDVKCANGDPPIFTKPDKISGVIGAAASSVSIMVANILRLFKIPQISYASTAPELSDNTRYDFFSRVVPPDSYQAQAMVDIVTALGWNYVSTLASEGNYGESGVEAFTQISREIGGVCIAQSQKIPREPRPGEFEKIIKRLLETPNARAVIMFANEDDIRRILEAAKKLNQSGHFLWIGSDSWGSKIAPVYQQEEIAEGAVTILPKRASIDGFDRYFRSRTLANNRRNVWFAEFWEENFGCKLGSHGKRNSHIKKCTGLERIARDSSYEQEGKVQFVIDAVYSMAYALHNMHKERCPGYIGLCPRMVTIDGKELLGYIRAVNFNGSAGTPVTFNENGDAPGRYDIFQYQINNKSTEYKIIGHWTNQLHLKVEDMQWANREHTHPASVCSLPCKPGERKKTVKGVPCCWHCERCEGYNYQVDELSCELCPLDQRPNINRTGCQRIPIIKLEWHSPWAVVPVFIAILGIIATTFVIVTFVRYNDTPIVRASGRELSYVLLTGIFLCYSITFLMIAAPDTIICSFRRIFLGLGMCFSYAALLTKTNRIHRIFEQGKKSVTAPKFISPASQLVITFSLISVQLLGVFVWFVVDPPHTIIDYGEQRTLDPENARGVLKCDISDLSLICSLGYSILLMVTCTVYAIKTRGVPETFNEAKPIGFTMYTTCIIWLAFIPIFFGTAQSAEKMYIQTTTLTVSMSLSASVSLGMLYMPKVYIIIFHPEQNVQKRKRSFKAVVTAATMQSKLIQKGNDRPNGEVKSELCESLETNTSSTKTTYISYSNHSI
Take `CC(C)NC(=S)N/N=C/C1=CCC2CC1C2(C)C` (stereo unspecified): the z-score is -0.69. The result for `Cc1ccc(N=C2NC(=O)CS2)cc1` reads 2.26. For `CCOC(=O)CC12CN3CN(C1)CC(CC(=O)OCC)(C3)C2=O`, the z-score was -0.0089. The result for `COc1cc(CCN2C(=O)c3cccc4cccc(c34)C2=O)c(S(=O)(=O)N2CCCCCC2)cc1OC` reads -0.297; that for `O=C(Nc1nnc(C2CC2)o1)c1ccc(S(=O)(=O)N2CCCc3ccccc32)cc1`, 1.85; that for `CC(C)(C)C(=O)NC(=S)N1CCOCC1`, -0.0566. As to `O=S(=O)(NCc1csc(-c2cccnc2)n1)c1ccc2c(c1)OCCO2`, the z-score was determined as 2.01. The result for `CC(C)COP(=O)(c1ccc(N(C)C)cc1)C(O)c1ccccn1` (stereo unspecified) reads 0.147; that for `COc1ccc(-c2nnc(NC(=O)c3ccc(S(=O)(=O)N4COCC4(C)C)cc3)o2)cc1`, 1.22; that for `Cc1ccc(-n2nc3c(Cl)nnc(C)c3c2C)cc1`, 0.701. For `C=CCNC(=O)NC(=S)c1ccccc1`, the z-score was 3.72 (active). To `CCc1ccc(OCC(=O)N/N=C/c2cc([N+](=O)[O-])ccc2N2CCOCC2)cc1` belongs 0.198. To `COCc1cc(=O)[nH]c(Nc2nc(C)c3cc(OC)ccc3n2)n1` belongs -0.401. The result for `Cn1nnnc1SCc1nnc(-c2ccccc2Br)o1` reads 0.436; that for `O=C(N/N=C\c1ccc(Sc2ccccn2)o1)c1cccc(Br)c1`, 1.77. Take `Cc1ccc(/C=N/n2c(C3CCCCC3)n[nH]c2=S)s1`: the z-score is 0.644. For the compound `COc1cc2c(C(=O)NCc3ccc4c(c3)OCO4)cn(C)c(=O)c2cc1OC`, the z-score was determined as -0.397. To `CCOC(=O)c1c(N)sc(C(O)(C(F)(F)F)C(F)(F)F)c1-c1ccc(OC)cc1OC` belongs -1.15; to `OCCCCNCc1ccc(OCc2ccc(Cl)cc2Cl)cc1`, 1.19; to `CCC(C)n1c(SCC(=O)NC(=O)Nc2ccc3c(c2)OCCO3)nc2ccccc2c1=O` (stereo unspecified), 4.47 (active). To `CC1(C)NC(=O)N(CC(O)COc2ccc(-c3ccc(C#N)cc3)cc2)C1=O` (stereo unspecified) belongs 5.36 (active); to `CCN(C(=O)CSc1ncccc1C(=O)OC(C)C)c1cccc(C)c1`, -0.441. To `CN(C)c1cccc(C(=O)Nc2ccc3nc4n(c(=O)c3c2)CCCCC4)c1` belongs -0.303.

Take `CC1(C)CN2C(=S)N(c3ccccc3)C(c3ccccc3)N2C1` (stereo unspecified): the z-score is -0.619.

Compound `C=CCN(CC=C)S(=O)(=O)c1ccc(NC(=S)NC(=O)c2ccc(-c3ccccc3)cc2)cc1` registered a z-score of -0.107. Compound `CCOC(=O)c1cc2c(nc1N)CC(C)(CC)OC2` (stereo unspecified) displayed a z-score of -0.0521. The result for `Cc1ccc(NC(=O)N2CCc3ccccc32)cc1` reads 1.99; that for `O=C(CCCn1c(SCC(=O)NC2CCCCC2)nc2ccccc2c1=O)NCC1CCCO1` (stereo unspecified), -0.0674; that for `CCCCC1CC(CSc2ncn[nH]2)OC1=O` (stereo unspecified), -0.0735. Regarding `O=C(Nc1cccc(O)c1)c1cc(-c2ccco2)on1`, the z-score is -0.103. The result for `CC12C(=O)N(c3cccc4cccnc34)C(=O)C1C1C=CC2C1` (stereo unspecified) reads 0.818.

The record behind these values is PubChem BioAssay AID488969 (Vanderbilt High Throughput Screening Facility, 2010).
